Assay outcomes: PubChem BioAssay, several laboratories
Shown are actives, neighbours in structure and some others; about 28% of the full set was active somewhere.
PLK1 PBD inh = Plk1 polo box domain binding inhibitors, primary screen, biochemical, fluorescence polarization. 0.13% of 97,000 active. Plk1 PBD phosphopeptide binding. inhibition, %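 (tested at about 20 µM)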. Serine/threonine-protein kinase PLK1 (Homo sapiens), P53350. AID 693, 2007; in the data active = inhibition above about 34%, passing the limit was not always enough
PLK1 kinase inh = human PLK1 kinase inhibitors, primary screen, biochemical, TR-FRET; AID 619, 2007; inhibition, % at 10 µM; recombinant PLK1 kinase, TR-FRET peptide phosphorylation; Serine/threonine-protein kinase PLK1 (Homo sapiens), P53350; 0.53% of 97,000 active;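 active = inhibition of 50% or more in the single-concentration screen; inactive = inhibition below 50%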
CYP2C19 activ = human CYP2C19 activators, primary screen, biochemical, luminescence; recombinant CYP2C19, luciferin-H EGE luminescence; stronger effect = higher value; 0 = fully inhibited enzyme, 1 = untreated enzyme; 96,000 tested, under 10 active; AID 1025, 2008; activation factor at 5 µM;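 active = activation factor of at least 2 at 5 µM in the primary screen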
Target sequence (P33261 whole entry, looked up): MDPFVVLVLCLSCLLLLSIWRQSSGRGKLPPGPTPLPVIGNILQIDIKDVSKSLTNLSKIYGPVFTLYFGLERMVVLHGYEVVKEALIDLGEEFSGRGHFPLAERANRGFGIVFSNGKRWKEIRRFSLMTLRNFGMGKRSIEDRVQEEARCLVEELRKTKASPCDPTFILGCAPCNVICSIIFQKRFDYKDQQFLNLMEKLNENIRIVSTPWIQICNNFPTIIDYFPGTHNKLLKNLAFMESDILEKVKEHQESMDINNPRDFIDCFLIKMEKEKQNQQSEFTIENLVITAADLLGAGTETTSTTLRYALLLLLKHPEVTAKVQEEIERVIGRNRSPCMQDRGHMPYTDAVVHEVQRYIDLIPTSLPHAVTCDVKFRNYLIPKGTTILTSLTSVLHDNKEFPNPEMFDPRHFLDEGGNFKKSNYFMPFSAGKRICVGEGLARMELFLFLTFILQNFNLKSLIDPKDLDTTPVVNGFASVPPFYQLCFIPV
CYP2C9 activ = human CYP2C9 activators, primary screen, biochemical, luminescence; Cytochrome P450 2C9 (Homo sapiens), P11712; recombinant CYP2C9, luciferin-H conversion; stronger effect = higher value; factor 1 = untreated enzyme, 0 = blocked; activation factor at 5 µM; 1.4% of 96,000 active;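 active = activation factor of 2 or more for CYP2C9 at a 5 µM dose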
CYP2C9 inhib = blockers of cytochrome P450 2C9 activity – biochemical, luminescence, ADME assay, primary screen; 20% of 96,000 active; CYP2C9 Supersomes, luciferin-H conversion; P11712; inhibition, % at 5 µM;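 active = blocking of liver enzyme CYP2C9 beyond about 50% at 5 µM, limit read from the data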
CYP2C19 inhib = blockers of cytochrome P450 2C19 activity – biochemical, luminescence, ADME assay, primary screen; CYP2C19 Supersomes, luciferin-H EGE luminescence, 30 min; inhibition, % at 5 µM; 21% of 96,000 active;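 active = CYP2C19 inhibition above a set limit at 5 µM in the primary screen, cut at about 50% in these data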
Of the large screens only hits and unclear results are named; the others gave an inactive call.

COc1ccc(-c2cn3c(C)c(C(=O)Nc4cccc(C)n4)sc3n2)cc1	none (no result: CYP2C19 activ, CYP2C9 activ, CYP2C9 inhib, CYP2C19 inhib)
CCCC(=O)N1c2ccccc2[C@@H](N(C(C)=O)c2ccccc2)C[C@H]1C	CYP2C9 inhib 73, CYP2C19 inhib 51
Cc1onc(-c2ccccc2)c1C(=O)NCCc1c[nH]c2ccccc12	CYP2C9 inhib 56, CYP2C19 inhib 59
CCCc1cc(C(=O)Nc2ccc(F)cc2F)no1	none
CCCCn1nnnc1NCc1ccc(N2CCCC2)cc1	CYP2C9 inhib 71.3
CC(C)C(=O)N(c1ccc2oc(=O)sc2c1)S(=O)(=O)c1cccs1	CYP2C9 inhib 61, CYP2C19 inhib 97
Cc1oc(C)c2c(=O)ccc3c(c12)OC(N)=C(C#N)C3c1ccccc1 (stereo not drawn)	none
CCOC(=O)c1c(NC(=O)CSc2nc3ccccc3s2)sc(C)c1C	CYP2C9 inhib 65
CCOC(=O)c1c(NC(=O)CSc2nc3ccccc3o2)sc(C)c1C	none
COCCCn1c(CCC(=O)O)ccc1-c1cccs1	none
CS(=O)c1nc(-c2ccc(Br)cc2)cc(-c2ccccc2)c1C#N (stereo not drawn)	CYP2C9 inhib 83, CYP2C19 inhib 57 (no result: PLK1 PBD inh, PLK1 kinase inh)
CCOC(=O)c1ccccc1NC(=O)c1ccccc1NS(C)(=O)=O	CYP2C9 inhib 74.0, CYP2C19 inhib 55.2
CCOC(=O)c1cc2c(=O)n3cccc(C)c3nc2n(Cc2cccnc2)c1=N	none (no result: CYP2C19 activ, CYP2C9 activ, CYP2C9 inhib, CYP2C19 inhib)
Cc1c(CN(C)C(=O)c2sc3cc(Cl)ccc3c2Cl)cnn1C	CYP2C19 inhib 93
CCCOc1ccc(C(=O)CCC(=O)OCC(=O)Nc2cc(C)on2)cc1	none
CS(=O)(=O)Cc1nc2ccccc2oc1=O	CYP2C19 inhib 64
CCOCCSc1nc2c(c(=O)[nH]c(=O)n2C)n1CCCc1ccccc1	none
Cc1ccc(S(=O)(=O)C2(C(=O)Nc3cccc(F)c3)CC2)cc1	CYP2C19 inhib 95.4 (no result: PLK1 PBD inh, PLK1 kinase inh)
CCOc1ccccc1CNc1ccc(N2CCOCC2)c(C(=O)O)c1	none
CN1CCN(C2=CC(=O)OC23CCCCC3)CC1	none (no result: CYP2C19 activ, CYP2C9 activ, CYP2C9 inhib, CYP2C19 inhib)
Cc1cccn2c(=O)c(C=Nc3c(C)n(C)n(-c4ccccc4)c3=O)c(N3CCCC3)nc12	none (no result: PLK1 PBD inh, PLK1 kinase inh)
CCN(CC)c1nc(N)c2c(N)nc3c(c2c1C#N)CC(c1ccccc1)O3 (stereo not drawn)	CYP2C9 inhib 82.3, CYP2C19 inhib 56.2
Cc1ccccc1OCCCn1c(=O)sc2ccccc21	CYP2C9 inhib 54.9
Cc1ccc(NC(=O)CSc2nnc(Cn3cnc4ccccc43)o2)c(C)c1	none (no result: CYP2C19 activ, CYP2C9 activ, CYP2C9 inhib, CYP2C19 inhib)
O=C(OCC(=O)N1CCCCC1)c1c[nH]c(=O)[nH]c1=O	CYP2C9 inhib 89
C/C(=N\NC(=O)c1ccc(Br)cc1)c1ccccc1	CYP2C19 inhib 61
Cc1ccc(-c2cc(C(F)(F)F)n3ncc(C(=O)N4CCCc5ccccc54)c3n2)cc1	none (no result: CYP2C19 activ, CYP2C9 activ, CYP2C9 inhib, CYP2C19 inhib)
COc1ccccc1CNc1ccc(N2CCCCC2)cc1	CYP2C19 inhib 77
Cc1cccc(Cn2c(Sc3nc(C)cs3)nc3c2c(=O)[nH]c(=O)n3C)c1	none
CC(OC(=O)c1nsc(Cl)c1Cl)C(=O)NC(C)(C)C (stereo not drawn)	none (no result: CYP2C19 activ, CYP2C9 activ, CYP2C9 inhib, CYP2C19 inhib)
Cc1ccc(O)c(-c2cc(C(=O)NCc3ccncc3)[nH]n2)c1	CYP2C9 inhib 96.2, CYP2C19 inhib 74.7
Cc1cccc(NC(=O)CSc2nnc(CSc3nc(C)cc(C)n3)o2)c1	CYP2C19 inhib 89
O=c1cc(-c2ccccc2)nc2nc(SCc3ccccc3)[nH]n12	CYP2C9 inhib 90
CCOC(=O)c1cnc(-c2ccccc2)[nH]c1=O	CYP2C9 inhib 55
Cc1ccc(C(=O)O/N=C2\CCSc3ccc(C)cc32)cc1	none
CC1Cc2ccccc2N1C(=O)CSc1nnnn1C(C)C (stereo not drawn)	CYP2C9 inhib 51.7
Cc1ccc(SC(C)C(=O)Nc2cccnc2)cc1 (stereo not drawn)	none
O=C(O)CCCCCNS(=O)(=O)c1ccc(Cl)cc1	none
O=C(NC1CCCCC1)C(c1ccco1)N(Cc1cccnc1)C(=O)C1COc2ccccc2O1 (stereo not drawn)	CYP2C9 inhib 75.5, CYP2C19 inhib 84.2
CC(C)(C)N1CC2([N+](=O)[O-])CN(C(C)(C)C)CC([N+](=O)[O-])(C1)C2	none
Cc1ccc(N(O)C(=O)OCCNC(=O)Nc2ccccc2)cc1	CYP2C9 inhib 92.5, CYP2C19 inhib 93.9
N#Cc1c(NC(=O)CSc2n[nH]c(N)n2)oc(-c2ccccc2)c1-c1ccccc1	CYP2C9 inhib 51
CN(CCC(=O)Nc1ccc2c(c1)OCO2)Cc1ccccc1	CYP2C9 inhib 52.0
Cc1ccc(C(=O)CSc2nnc(-c3ccc4[nH]c(C)c(C)c4c3)o2)cc1C	CYP2C9 inhib 71.2
COc1cc2nc(-c3cccs3)oc(=O)c2cc1OC	none (no result: CYP2C19 activ, CYP2C9 activ, CYP2C9 inhib, CYP2C19 inhib)
Cc1oc(C(C)(C)C)cc1C(=O)Nc1cccc(/C=C/C(=O)O)c1	none
COc1cccc(C2=NOC(C(=O)Nc3cc(OC)c(OC)c(OC)c3)C2)c1 (stereo not drawn)	none
CCOC(=O)C1CCN(CC(=O)Nc2c(C(=O)OC)[nH]c3ccccc23)CC1	CYP2C19 inhib 73
C=CCSc1nnc(-c2cc3c(s2)-c2ccccc2CC3)o1	none
O=C1/C(=C/c2ccc(F)cc2)SC(=S)N1Nc1ncc(C(F)(F)F)cc1Cl	none
CCC(=O)NCCCOc1ccccc1	none
COC(=O)COc1ccc(S(=O)(=O)NCc2cccnc2)cc1C	none
CCC(C)N(C(=O)CSc1nc(-c2ccccc2)cs1)C1CCS(=O)(=O)C1 (stereo not drawn)	CYP2C9 activ 2.5
Cn1c(=O)n(Cc2ccc(F)cc2)c(=O)c2c1nc1n2CCCN1C1CCCCC1	none
CCOc1cc(CNC2CCCC2)cc(Cl)c1OCc1ccc(F)cc1	CYP2C19 inhib 95
CCOC(=O)C(OC(=O)c1sc(=S)n(C)c1C)C(C)=O (stereo not drawn)	none
